Screening results as filed in PubChem BioAssay.
Hits are enriched below; roughly 2.4% of the tested compounds scored in any of these assays.
Platelet DG rel: modulates dense granule release in human platelets; human platelet-rich plasma, SFLLRN dense granule ATP release, luminescence; inhibition, %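 (compounds screened at 7.5 µM in platelet-rich plasma)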; actives 0.22% (n = 300,000);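 active = mean replicate score, as percent of positive control, at or above 50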
SENP8 block-1: SENP8 protease inhibition; Q96LD8; purified SENP8, Z-RLRGG-aminoluciferin cleavage, luminescence; inhibition, % at 10 µM; actives 1.2% (n = 330,000); AID 2540; in the data active = inhibition above about 50%
SENP6 block: inhibitors of human SENP6 protease; Recombinant SENP6 catalytic domain, aminoluciferin luminescence; actives 1.8% (n = 330,000); AID 2599; Q9GZR1; inhibition, % at 10 µM;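 active = inhibition above about 50% at the single tested dose, limit read from the data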;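 note: plate controls were DMSO wells with enzyme for no effect and DMSO wells lacking enzyme for full effect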
SENP8 block-2: blocks human SENP8 cleavage of Nedd8 substrate | inhibition, % at 20 µM | actives 0.64% (n = 360,000) | AID 602440 | recombinant SENP8, Nedd8 substrate fluorescence | Q96LD8; in the data active = inhibition mostly above about 40%, no sharp cut-off; inactive = mostly below about 27%
SENP7 inh: SENP7 protease inhibition; recombinant SENP7, Z-RLRGG-aminoluciferin luminescence, 40 min; Q9BQF6; actives 1.5% (n = 330,000); AID 434973; inhibition, % at 5 µM;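 active = inhibition above about 50% at the single test dose, limit read from the data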;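 note: plate controls were DMSO with enzyme for no effect and no enzyme buffer wells for full effect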
SENP8 conf: human SENP8 inhibition, confirmed. shares compounds with SENP7 inh. Recombinant SENP8, Z-RLRGG-aminoluciferin luminescence, 60 min. inhibition, % at 12.5 µM. actives 40% (n = 6,200);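 active = mean inhibition across replicates above about 50%, limit read from the data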
SENP6 confirm: confirmation of human SENP6 protease inhibitors; actives 58% (n = 6,200); recombinant SENP6, Z-RLRGG-aminoluciferin luminescence; inhibition, % at 12.5 µM; AID 488915; shares compounds with SENP7 inh
SENP7 confirm: confirmation of human SENP7 protease inhibitors; shares compounds with SENP7 inh; recombinant SENP7, Z-RLRGG-aminoluciferin luminescence, 40 min; inhibition, % at 12.5 µM; actives 69% (n = 6,200)
Casp3 select: selectivity test for SENP inhibitors: human caspase-3 inhibition; actives 60% (n = 6,200); purified caspase-3, Z-DEVD-aminoluciferin luminescence, 60 min; AID 488918; inhibition, % at 12.5 µM; shares compounds with SENP7 inh;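 active = mean inhibition above about 50%, limit read from the data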;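 note: plate controls were enzyme with DMSO for no effect and wells without caspase-3 for full effect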
SENP luc ctr: counter-screen for SENP inhibitors: luminescence interference. Pre-incubated SENP8/Z-RLRGG-aminoluciferin, luciferase luminescence interference. inhibition, % at 12.5 µM. AID 488919. shares compounds with SENP7 inh. actives 39% (n = 6,200);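 active = mean inhibition above about 50% when retested at one dose, limit read from the data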;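 note: plate controls were DMSO wells with completed reaction for no effect and substrate without enzyme for full effect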
An asterisk follows results filed as active; nt = no result shown.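 Rule for the calls, unless noted: active = mean inhibition above about 50% in the one-dose retest (limit read from the data); inactive = the rest.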

SMILES	Platelet DG rel	SENP8 block-1	SENP6 block	SENP8 block-2	SENP7 inh	SENP8 conf	SENP6 confirm	SENP7 confirm	Casp3 select	SENP luc ctr
Nc1c(C(=O)Nc2ccc3c(c2)OCCO3)nnn1Cc1ccc(Br)cc1	-4	-7	-1	11	-4	nt	nt	nt	nt	nt
N=c1oc2cc(O)ccc2cc1C(=O)Nc1ccc(Br)cc1	5	77*	86*	-296	25	10	30	15	12	9
O=C(Nc1ccncc1Cl)c1ccncc1	3	0	1	5	-3	nt	nt	nt	nt	nt
O=C(C#Cc1ccccc1)Nc1cccc(F)c1	3	71*	81*	19	84*	85*	83*	93*	67*	75*
COc1ccc(-c2csc(C)n2)cc1OC	3	-15	1	11	-15	nt	nt	nt	nt	nt
COC(=O)c1ccc(NC(=O)Nc2ccc(F)cc2)cc1	24	46	68*	6	49	42	42	80*	48	62*
O=C(Nc1ccc(-c2nc3cc(Cl)ccc3o2)cc1)C1CCCO1 (configuration not stated)	3	10	30	-266	70*	12	18	42	42	10
c1ccc2c(c1)Cn1c-2nc2ccccc21	26	81*	92*	-1	91*	90*	88*	99*	95*	86*
O=C(NNc1nc2ccccc2o1)c1ccccc1	3	53*	64*	2	0	16	69*	48	71*	44
N/C(=N\OC(=O)c1ccc(F)cc1)c1ccc(Br)cc1	27	-12	-37	3	18	nt	nt	nt	nt	nt
Cc1ccc(Nc2ccc(C(=O)O)cc2N)cc1	-3	94*	98*	nt	98*	98*	99*	102*	89*	97*
COCC(C)N1C(=O)Cc2c1nc(N)c1c(N)nc(N3CCN(c4ccccc4F)CC3)c(C#N)c21 (configuration not stated)	-2	26	75*	-394	24	-9	-3	-4	-2	-5
CCOc1cc(/C=C2/SC(=S)NC2=O)ccc1OC(=O)c1ccco1	0	3	3	20	4	nt	nt	nt	nt	nt
COC(=O)/C=c1/sc2nc3ccccc3n2c1=O	8	-20	-17	40	3	nt	nt	nt	nt	nt
NS(=O)(=O)c1cccc(NC(=O)COC(=O)c2ccccc2SCC(=O)N2CCCC2)c1	nt	0	-9	-29	0	nt	nt	nt	nt	nt
Cc1ccnc(NS(=O)(=O)c2ccc(NC(=O)C(C)(C)C)cc2)n1	0	4	89*	6	-2	12	11	-3	1	3
Cc1ccc(CNC(=O)C2CCC(CNS(=O)(=O)c3cccs3)CC2)cc1 (configuration not stated)	13	10	-11	8	-5	nt	nt	nt	nt	nt
COc1ccc(N2CCN(C(=O)CN3C(=O)NC(C)(C4CC4)C3=O)CC2)cc1 (configuration not stated)	nt	-8	-12	18	-2	nt	nt	nt	nt	nt
O=C1c2ccccc2C2(c3cc(C(F)(F)F)cc(C(F)(F)F)c3)NCCN12 (configuration not stated)	7	nt	nt	8	nt	nt	nt	nt	nt	nt
CN(CCO)c1nc(N)c2c(N)nc3c(c2c1C#N)CC(=O)N3C1CCCC1	-53	96*	91*	nt	96*	11	10	-7	-2	-1
Cc1occc1C(=O)NNC(=O)Nc1ccc(F)cc1F	-14	-1	-8	12	9	nt	nt	nt	nt	nt
COc1ccc(/C(C)=N/Nc2nncc3ccccc23)cc1	10	46	46	23	75*	2	6	10	18	-4
O=C(Nc1sc2c(c1C(=O)NCC1CCCO1)CCCC2)c1cccs1 (configuration not stated)	-2	-5	13	-164	5	nt	nt	nt	nt	nt
